In this assay the target is Genome polyprotein (Poliovirus type 1 (strain Mahoney)) (UniProt P03300). The assay can be described thus: inhibitors of poliovirus polymerase RNA elongation – biochemical, fluorescence polarization, total intensity, primary screen (AID 588519). On z-score: compound at 16.7 µg/mL. The settings on record: stronger effect = lower value; for % elongation: compound at 16.7 µg/mL; for z-score: measured here: FP z-score. In general terms: In fluorescence polarisation assays a small probe gives low polarisation when free and higher when bound to something large.

The mark [1] stands for this setting: measured here: total intensity read-out.

In all, about 150,000 compounds went through this assay and about 1,000 (0.67%) were called active. No stated cut-off is given here; in the data, active means % elongation below about 90%; inactive means the rest, inconclusive results apart. Many of the other results were omitted from the sample, so actives are more common in it than they were.

Sequence of Genome polyprotein (Poliovirus type 1 (strain Mahoney)) (P03300 1749-2209 limits assumed): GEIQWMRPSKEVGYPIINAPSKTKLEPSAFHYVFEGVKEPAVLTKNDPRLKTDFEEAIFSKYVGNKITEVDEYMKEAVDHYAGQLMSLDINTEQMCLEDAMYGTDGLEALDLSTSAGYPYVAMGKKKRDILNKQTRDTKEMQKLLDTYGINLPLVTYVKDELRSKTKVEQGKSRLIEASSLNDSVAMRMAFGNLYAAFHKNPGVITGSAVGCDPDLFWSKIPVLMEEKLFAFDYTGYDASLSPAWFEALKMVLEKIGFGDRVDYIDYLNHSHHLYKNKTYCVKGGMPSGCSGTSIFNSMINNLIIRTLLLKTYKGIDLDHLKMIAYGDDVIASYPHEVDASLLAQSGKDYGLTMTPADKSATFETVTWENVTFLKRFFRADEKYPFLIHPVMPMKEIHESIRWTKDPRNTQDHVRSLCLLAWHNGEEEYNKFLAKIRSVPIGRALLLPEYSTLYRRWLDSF

Consider `Cc1ccc(O)c(NC(=O)c2cccs2)c1`, for which the % elongation is 99% (inactive) and the z-score is -0.7. Also, under setting [1], the % elongation worked out at 108%.

In the case of `Cc1cccc(-n2c(Cn3ccc(C)n3)n[nH]c2=S)c1`, the % elongation was 104% (inactive) and the z-score stood at 0.5. Under setting [1], the % elongation amounted to 105%.

As to `COc1ccccc1NC(=O)Nc1cc(C(C)(C)C)nn1-c1ccccc1`, the % elongation was 105% (inactive) and the z-score was 0.5. Besides, the % elongation under setting [1] came out at 102%.

With `CCn1c(=O)c(=O)n(CC)c2cc(N3CCCCC3)c(NC(=O)c3ccccc3)cc21`, the % elongation was 101% (inactive) and the z-score was 0.2. For the same compound, the % elongation under setting [1] turned out to be 102%.

Take `Cc1ccc(-c2nc(S(=O)(=O)c3ccc(C)cc3)c(N3CCCCCC3)o2)cc1`: the % elongation is 100% (inactive) and the z-score was -1.6. For the same compound, the % elongation under setting [1] worked out at 104%.

With `O=C(O)/C=C/c1ccc2c(c1)OCCO2`, the % elongation was 102% (inactive) and the z-score worked out at 0.1. For the same compound, the % elongation under setting [1] turned out to be 99%.

For `COC(CNC(=O)c1ccc2c(c1)N(Cc1cc(C)ccc1C)C(=O)c1ccccc1S2=O)OC` (stereo unspecified), the % elongation is 99% (inactive) and the z-score is -1.1. Moreover, the % elongation under setting [1] amounted to 103%.

`COc1ccccc1CNC(=O)CS(=O)(=O)c1cccc2nsnc12`: the % elongation is 105% (inactive) and the z-score stood at -0.4. For the same compound, the % elongation under setting [1] is 112%.

With `C=CCSc1nnc(NC(=O)CSc2nc(C)cc(=O)[nH]2)s1`, the % elongation was 88% (active) and the z-score was -4. Also, the % elongation under setting [1] amounted to 65%.

In the case of `Cc1cc(C)c(C(N)=O)c(SCC(=O)Nc2c(C)n(C)n(-c3ccccc3)c2=O)n1`, the % elongation was 103% (inactive) and the z-score was 0.1. The % elongation under setting [1] is 97%.

Take `Cn1cccc1C(=O)Nc1nccs1`: the % elongation was 111% (inactive) and the z-score came to 0.9. The % elongation under setting [1] is 116%.

For the compound `CCn1c2ccccc2c2cc(CN3CCN(Cc4cccc(Cl)c4)CC3)ccc21`, the % elongation was 103% (inactive) and the z-score is 0.1. The % elongation under setting [1] stood at 108%.

As to `O=C(NNc1ncnc2ccccc12)c1ccncc1`, the % elongation was 106% (inactive) and the z-score was 0.6. The % elongation under setting [1] amounted to 101%.

Take `O=C(Nc1ccccc1)C(=S)Nc1ccccc1`: the % elongation was 87% (active) and the z-score is -1.9. Also, under setting [1], the % elongation worked out at 88%.

For `CC1CC(C)CN(C(=O)COC(=O)c2ccc(C#N)cc2)C1` (stereo unspecified), the % elongation is 101% (inactive) and the z-score is -0.2. Besides, under setting [1], the % elongation amounted to 102%.

Regarding `O=C1c2ccccc2C(=O)N1CCN1c2cccc3cccc(c23)S1(=O)=O`, the % elongation was 100% (inactive) and the z-score was 0.1. Also, the % elongation under setting [1] was found to be 101%.

Turning to `COc1ccc(Cc2nnc(SCC(=O)Nc3ccc(S(=O)(=O)N4CCCCCC4)cc3)o2)cc1`, the % elongation was 104% (inactive) and the z-score stood at 0.4. Moreover, under setting [1], the % elongation turned out to be 102%.

With `Cc1cc(/C=C/C(=O)N2CCCC2c2cccs2)c(C)n1Cc1ccco1` (stereo unspecified), the % elongation was 104% (inactive) and the z-score came out at 0.6. Further, the % elongation under setting [1] worked out at 98%.

Consider `O=C(CC12CC3CC(CC(C3)C1)C2)Nc1noc2ccccc12`, for which the % elongation is 101% (inactive) and the z-score was -0.1. Further, under setting [1], the % elongation came to 102%.

For `CSC(=S)Nc1ccc(C)cc1`, the % elongation is 100% (inactive) and the z-score is 0.1. Further, the % elongation under setting [1] amounted to 104%.

Regarding `O=c1c(Cl)c(Cl)cnn1-c1nc2ccccc2[nH]1`, the % elongation was 48% (active) and the z-score was -5.8. Also, under setting [1], the % elongation came out at 58%.

Take `O=C(O)CSc1ccc(S(=O)(=O)N2CCCC2)cn1`: the % elongation was 105% (inactive) and the z-score worked out at 0.2. In addition, the % elongation under setting [1] was found to be 99%.

As to `Cn1c(=O)c(=O)n(C)c2cc(NC(=O)c3ccccc3Br)ccc21`, the % elongation was 109% (inactive) and the z-score came out at 1.1. Besides, the % elongation under setting [1] turned out to be 113%.

In the case of `O=C(CCc1ccccc1)NCC1COC2(CCCCC2)O1` (stereo unspecified), the % elongation was 106% (inactive) and the z-score was determined as 0.3. Also, the % elongation under setting [1] was determined as 112%.

With `COC(=O)C1CCN(S(=O)(=O)c2ccc(Cl)cc2)CC1`, the % elongation was 103% (inactive) and the z-score was found to be 0.2. Further, the % elongation under setting [1] worked out at 102%.

For `Cc1cc(C)c2nc(-c3ccco3)cc(C(=O)O)c2c1`, the % elongation was 96% (inactive) and the z-score stood at -1.9. In addition, under setting [1], the % elongation was 93%.

As to `Clc1nc(Nc2ccccc2)sc1/C=N/N1CCOCC1`, the % elongation was 149% (inactive) and the z-score worked out at 5.6. For the same compound, under setting [1], the % elongation came to 195%.

In the case of `CCOC(=O)c1c(NC(=O)c2cc(-c3ccc(Cl)cc3)on2)sc2c1CCCC2`, the % elongation was 84% (active) and the z-score was -3. For the same compound, under setting [1], the % elongation worked out at 85%.

For `CS(=O)(=O)C1=NSC2=NC(=O)/C(=C\c3ccco3)C(=N)N21`, the % elongation was 66% (active) and the z-score is -10.9. The % elongation under setting [1] came out at 23%.

For `CCOCCCNC(=O)c1c(NC(=O)Cc2coc3c(C)c(C)ccc23)sc2c1CCC2`, the % elongation was 116% (inactive) and the z-score turned out to be 0.1. Also, under setting [1], the % elongation came out at 117%.

On to `CCCC(Nc1cc(Cl)cc(Cl)c1)n1nnc2ccccc21` (stereo unspecified), for which the % elongation is 104% (inactive) and the z-score was 0.1. Moreover, the % elongation under setting [1] was 110%.

For the compound `CCOC(=O)c1c(NC(=O)COc2cc(C)ccc2C(C)C)sc(C)c1C`, the % elongation is 89% (active) and the z-score was -2.6. For the same compound, the % elongation under setting [1] amounted to 88%.

Turning to `CCN(Cc1ccccc1)C(=O)c1cccc(N2C(=O)CCC2=O)c1`, the % elongation was 101% (inactive) and the z-score was -0.5. In addition, the % elongation under setting [1] came to 103%.

In the case of `O=C(O)CSc1nnc(-c2ccccc2)n1-c1ccccc1`, the % elongation was 101% (inactive) and the z-score came out at -0.2. In addition, the % elongation under setting [1] worked out at 102%.

As for `CCOc1ccc(NC(=O)c2c(NC(=O)Cc3ccccc3)sc3c2CCC(C)C3)cc1` (stereo unspecified), the % elongation was 83% (active) and the z-score is -3.6. Also, the % elongation under setting [1] was 84%.

For `C=CCSc1nnc(NC(=O)CCNS(=O)(=O)c2ccccc2)s1`, the % elongation is 103% (inactive) and the z-score is 0.2. For the same compound, the % elongation under setting [1] is 107%.

`CCC(C)NC(=O)C1c2ccccc2C(=O)N1Cc1ccccc1` (stereo unspecified): the % elongation is 102% (inactive) and the z-score came out at 0.2. The % elongation under setting [1] amounted to 102%.

The values are drawn from PubChem BioAssay AID588519 (ICCB-Longwood Screening Facility, Harvard Medical School, 2011).
